Assay results from PubChem BioAssay (NCATS).
Results filed as inconclusive are left out. The source made the active and inactive calls. The call rests on the fitted dose curve; in most records, active means well fitted inhibition curve with a large enough effect; inconclusive means small, poorly fitted or top-dose-only effect; inactive means flat fitted curve, though single readings scatter.

Tests used:
Assay in all cases: qHTS profiling for inhibitors of Plasmodium falciparum proliferation (AID 504749); further: nearly all actives have a fitted effect of over 60% in size
Conditions in all cases: P. falciparum in erythrocytes, SYBR Green DNA, 72 h; series mostly up to 28.7 µM
Dd2 = test system: Dd2
Procedure, shortened: (§1)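 Each compound contacts P. falciparum-infected red blood cells for 72 h at 37 C; lysis buffer (Tris, EDTA, saponin, Triton X, SYBR Green I) is added and fluorescence measured next morning; values normalized to controls.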

ECU = test system: ECU
Procedure, shortened: as §1

FAB9 = test system: FAB9
Procedure, shortened: as §1

GB4 = test system: GB4
Procedure, shortened: as §1

HB3 = test system: HB3
Procedure, shortened: as §1

ICS = test system: ICS
Procedure, shortened: as §1

JCK = test system: JCK
Procedure, shortened: as §1

N140 = test system: N140
Procedure, shortened: as §1

P93_24 = test system: P93_24
Procedure, shortened: as §1

P94_40 = test system: P94_40
Procedure, shortened: as §1

PAD = test system: PAD
Procedure, shortened: as §1

PC15 = test system: PC15
Procedure, shortened: as §1

PC26 = test system: PC26
Procedure, shortened: as §1

PC49 = test system: PC49
Procedure, shortened: as §1

SC27B = test system: SC27B
Procedure, shortened: as §1

TAB109 = test system: TAB109
Procedure, shortened: as §1

TAB113 = test system: TAB113
Procedure, shortened: as §1

TAB165 = test system: TAB165
Procedure, shortened: as §1

W2 = test system: W2
Procedure, shortened: as §1

DIV30 = test system: DIV30
Procedure, shortened: as §1

Measured: Potency
Potency means the concentration at half of the fitted maximal effect.

CCCCCCCCCCCCCCCCCC(=O)OC[C@@H](O)[C@H]1OC[C@H](O)[C@H]1O
not listed: DIV30
inactive: all other assays above

NC(N)=NCC1COc2ccccc2O1 (stereo not given)
not listed: Dd2 | GB4 | HB3 | ICS | P93_24 | W2
inactive: all other assays above

C=CC[N+]1([C@H]2C[C@H]3[C@@H]4CC[C@H]5C[C@H](O)[C@@H](N6CCOCC6)C[C@]5(C)[C@H]4CC[C@]3(C)[C@H]2OC(C)=O)CCCC1
active: Dd2 10 µM | P94_40 8.91 µM | TAB109 6.31 µM | W2 5.36 µM
inactive: FAB9 | JCK | PC15 | PC49

O=C(Nc1ccc(O)cc1)c1ccccc1O
not listed: ECU | TAB113 | TAB165 | DIV30
inactive: all other assays above

Cc1cc2nc3c(=O)[nH]c(=O)nc-3n(C[C@H](O)[C@H](O)[C@H](O)COP(=O)(O)OP(=O)(O)OC[C@H]3O[C@@H](n4cnc5c(N)ncnc54)[C@H](O)[C@@H]3O)c2cc1C
not listed: PC26 | DIV30
inactive: all other assays above

CCOC(=O)C1=C(COCCN)NC(C)=C(C(=O)OC)C1c1ccccc1Cl (stereo not given)
inactive: DIV30 | FAB9 | HB3 | JCK | PAD | PC15 | PC26 | PC49 | SC27B | TAB109 | TAB113

O=c1n(CC2CO2)c(=O)n(CC2CO2)c(=O)n1CC1CO1 (stereo not given)
inactive: DIV30 | ECU | FAB9 | HB3 | JCK | N140 | PC15 | PC26 | PC49 | SC27B | TAB113

OCc1ccccc1
active: ICS 2.24 µM | PC15 10 µM | W2 5.36 µM

Cn1c(O)c(N=NC(N)=S)c2ccccc21
active: ICS 11.2 µM
inactive: FAB9 | JCK | PC15 | PC26 | PC49

COc1ccc2nc(NC(=O)Nc3ccccc3)sc2c1
active: ICS 7.94 µM
not listed: Dd2 | GB4 | N140 | TAB165 | W2 | DIV30
inactive: all other assays above

CC[C@H]1OC(=O)[C@H](C)[C@@H](O[C@H]2C[C@@](C)(OC)[C@@H](O)[C@H](C)O2)C(C)[C@@H](O[C@@H]2O[C@H](C)C[C@H](N(C)C)[C@@H]2O)[C@](C)(OC)C[C@@H](C)C(=O)[C@H](C)[C@@H](O)[C@]1(C)O (stereo not given in full)
active: ICS 10 µM | W2 3.79 µM
not listed: Dd2 | FAB9 | GB4 | HB3 | PC15 | PC26
inactive: all other assays above

CCCOc1cc(N)ccc1C(=O)OCCN(CC)CC
not listed: DIV30
inactive: all other assays above

CCOC(=O)Cc1ccc(-c2ccccc2)cc1
active: N140 0.224 µM
not listed: DIV30
inactive: all other assays above

CNC(=O)[C@H](Cc1c[nH]c2ccccc12)NC(=O)[C@@H](CC(=O)NO)CC(C)C
inactive: JCK | PC15 | PC26 | PC49 | SC27B | TAB113
active: W2 15.1 µM

CCCCCCCCCCCCCCCCOCCOCCOCCOCCOCCOCCOCCOCCOCCOCCOCCOCCOCCOCCOCCOCCOCCOCCOCCOCCO
active: Dd2 11.2 µM | ECU 1.26 µM | HB3 7.08 µM | ICS 4.47 µM | N140 10 µM | P93_24 11.2 µM | PC15 11.2 µM | PC49 12.6 µM | TAB109 12.6 µM | TAB165 14.1 µM | W2 6.75 µM

CCCC(CCC)C(=O)OC1C[C@H]2CC[C@@H](C1)[N+]2(C)C (stereo not given in full)
active: ECU 7.94 µM | ICS 12.6 µM | SC27B 12.6 µM
inactive: FAB9 | JCK | PC49

N[C@@H](Cc1cc(I)c(Oc2ccc(O)c(I)c2)c(I)c1)C(=O)O
active: ICS 11.2 µM | W2 9.53 µM
inactive: FAB9 | HB3 | JCK | PC49

OCCOCCOCCO
not listed: GB4 | PC26 | DIV30
inactive: all other assays above

C/C(=C\C(=O)OCCCCCCCCC(=O)O)C[C@@H]1OC[C@H](C[C@@H]2O[C@H]2[C@@H](C)[C@H](C)O)[C@@H](O)[C@H]1O
active: Dd2 0.178 µM | P94_40 0.141 µM | TAB109 0.141 µM | W2 0.19 µM
inactive: PC15

C#C[C@]1(O)CC[C@@H]2[C@H]3CCC4=CC(=O)CC[C@H]4[C@H]3C(=C)C[C@@]21CC
not listed: GB4 | ICS | PC26 | W2 | DIV30
inactive: all other assays above

Cc1cc(C(=O)NCCc2ccc(S(=O)(=O)NC(=O)NN3CCCCCC3)cc2)no1
not listed: GB4 | PC26 | DIV30
inactive: all other assays above

O=C(O[C@H]1CN2CCC1CC2)N1CCc2ccccc2[C@@H]1c1ccccc1
active: Dd2 4.47 µM | W2 1.69 µM
inactive: FAB9 | HB3 | JCK | N140 | P94_40 | PAD | PC49 | SC27B | TAB109 | TAB113

CC[C@H]1OC(=O)[C@H](C)[C@@H](O[C@H]2C[C@@](C)(OC)[C@@H](O)[C@H](C)O2)[C@H](C)[C@@H](O[C@@H]2O[C@H](C)C[C@H](N(C)C)[C@H]2O)[C@](C)(O)C[C@@H](C)CN(C)[C@H](C)[C@@H](O)[C@]1(C)O
active: Dd2 0.355 µM | GB4 7.57 µM | N140 8.91 µM | P94_40 2.51 µM | TAB109 1 µM | TAB113 12.6 µM | TAB165 7.94 µM | W2 0.426 µM
inactive: FAB9 | JCK | PC26 | PC49

CCOc1cc(-c2nccc3cc(OC)c(OC)cc23)cc(OCC)c1OCC
active: ECU 11.2 µM | W2 15.1 µM
inactive: TAB109

CN(C)C(=O)CCSC(SCCC(=O)O)c1cccc(/C=C/c2ccc3ccc(Cl)cc3n2)c1 (stereo not given)
inactive: FAB9 | JCK | PC15 | PC49
active: ICS 11.2 µM | PAD 11.2 µM | W2 7.57 µM

CC(C)C1=CC2=CC[C@@H]3[C@](C)(CCC[C@@]3(C)C(=O)O)[C@H]2CC1
not listed: GB4 | PC26 | DIV30
inactive: all other assays above

O=C(OC1C[C@@H]2CC3C[C@H](C1)N2CC3=O)c1c[nH]c2ccccc12 (stereo not given in full)
active: ICS 10 µM
inactive: Dd2 | FAB9 | HB3 | JCK | N140 | P93_24 | P94_40 | SC27B | TAB113

CN1CCc2c(c3ccccc3n2Cc2ccccc2)C1
active: W2 2.56 µM
not listed: Dd2 | GB4 | P94_40 | PC26 | TAB165
inactive: all other assays above

CCN(CC)CCC(=O)N1c2ccccc2Sc2ccc(Cl)cc21
active: Dd2 5.62 µM | P93_24 3.98 µM | P94_40 5.01 µM | PC49 11.2 µM | W2 3.38 µM
inactive: JCK | N140

Cn1cc(NC(=O)c2cc(NC(=O)c3cc(NC=O)cn3C)cn2C)cc1C(=O)NCCC(=N)N
active: ECU 10 µM | FAB9 11.2 µM | GB4 7.57 µM | HB3 10 µM | ICS 3.55 µM | JCK 12.6 µM | N140 5.01 µM | P93_24 5.01 µM | P94_40 4.47 µM | PAD 5.01 µM | PC15 7.08 µM | PC26 13.5 µM | SC27B 11.2 µM | TAB109 5.01 µM | TAB113 5.01 µM | TAB165 5.01 µM | W2 4.78 µM

CN1CCCC(CN2c3ccccc3Sc3ccccc32)C1 (stereo not given)
inactive: FAB9 | HB3 | JCK | PC49
active: Dd2 4.47 µM | ICS 12.6 µM | N140 8.91 µM | TAB109 11.2 µM | TAB165 12.6 µM | W2 3.38 µM

Oc1cccc(O)c1O
inactive: DIV30 | FAB9 | JCK | N140 | PC49 | SC27B | TAB109 | TAB113
active: ICS 3.98 µM

CSCCC(N)C(=O)O (stereo not given)
not listed: GB4 | P93_24 | PC26 | DIV30
inactive: all other assays above

CCOC(=O)c1c[nH]c2cc(OCC(C)C)c(OCC(C)C)cc2c1=O
active: Dd2 0.141 µM | ECU 0.0891 µM | FAB9 0.1 µM | GB4 0.0601 µM | HB3 0.178 µM | ICS 0.0794 µM | JCK 0.282 µM | N140 0.141 µM | P93_24 0.141 µM | P94_40 0.126 µM | PAD 0.158 µM | PC15 0.112 µM | PC26 0.12 µM | PC49 0.141 µM | SC27B 0.1 µM | TAB109 0.0891 µM | TAB113 0.112 µM | TAB165 0.0708 µM | W2 0.0536 µM
